Compound in the assay: Nc1ncnc2c1ncn2[C@@H]1O[C@H](COP(=O)(O)OP(=O)(O)OP(=O)(O)O)[C@@H](O)[C@H]1O [adenosine triphosphate]
Put plainly: NP40-soluble protein abundance relative to vehicle (solubility fold change) (ratio); higher = more soluble protein in presence of ATP. Put shortly:
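Each value is a fold change relative to the detergent-processed vehicle, calculated per replicate from vsn-normalised intensities. Jurkat crude lysate received eight concentrations (0.1 to 10 mM) for 10 min at room temperature and 3 min at 37 °C, then was solubilised in 0.8% NP40 with benzonase (60 min, 4 °C). The ultracentrifuged supernatant was TMT-labelled and run by LC-MS/MS in three independent experiments.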

± gives the standard deviation of the averaged measurements. Of roughly 6,500 targets only a part is listed; those with the largest changes were picked by preference.

Chain of UniProt P09012 (P09012 whole entry): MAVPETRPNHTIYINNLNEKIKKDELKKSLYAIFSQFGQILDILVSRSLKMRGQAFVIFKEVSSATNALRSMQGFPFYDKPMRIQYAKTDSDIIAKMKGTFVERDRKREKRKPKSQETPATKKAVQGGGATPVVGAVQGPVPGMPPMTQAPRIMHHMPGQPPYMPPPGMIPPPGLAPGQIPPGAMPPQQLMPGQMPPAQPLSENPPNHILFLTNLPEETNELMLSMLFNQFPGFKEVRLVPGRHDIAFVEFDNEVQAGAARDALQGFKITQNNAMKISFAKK
Chain of UniProt P53677 (P53677 whole entry): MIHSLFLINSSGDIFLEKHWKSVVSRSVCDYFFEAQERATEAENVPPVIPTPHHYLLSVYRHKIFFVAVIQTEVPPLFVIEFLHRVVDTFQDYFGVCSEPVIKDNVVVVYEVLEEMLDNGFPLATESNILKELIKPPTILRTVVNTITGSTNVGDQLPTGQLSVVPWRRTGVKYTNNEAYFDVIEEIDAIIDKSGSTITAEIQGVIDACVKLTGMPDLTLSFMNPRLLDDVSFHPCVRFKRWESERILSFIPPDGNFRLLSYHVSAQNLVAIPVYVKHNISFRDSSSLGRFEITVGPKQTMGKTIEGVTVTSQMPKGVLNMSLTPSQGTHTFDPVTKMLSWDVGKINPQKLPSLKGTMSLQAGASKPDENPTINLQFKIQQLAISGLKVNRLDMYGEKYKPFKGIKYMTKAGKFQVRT
Chain of UniProt P16150 (P16150 whole entry): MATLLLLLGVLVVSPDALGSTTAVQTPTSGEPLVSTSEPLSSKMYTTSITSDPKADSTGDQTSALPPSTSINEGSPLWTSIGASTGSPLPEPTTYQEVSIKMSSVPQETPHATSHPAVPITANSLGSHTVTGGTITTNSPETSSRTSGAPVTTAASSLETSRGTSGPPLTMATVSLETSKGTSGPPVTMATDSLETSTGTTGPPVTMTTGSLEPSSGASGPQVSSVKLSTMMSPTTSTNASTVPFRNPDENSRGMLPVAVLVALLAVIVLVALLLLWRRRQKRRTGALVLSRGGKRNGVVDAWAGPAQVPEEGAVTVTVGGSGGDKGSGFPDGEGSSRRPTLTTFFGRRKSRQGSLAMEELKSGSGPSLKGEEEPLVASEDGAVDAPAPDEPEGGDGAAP

With AP3M2 (UniProt P53677), the NP40-soluble protein abundance was 1.09 ± 0.019 (concentration: 1mM); 1.08 ± 0.016 (concentration: 2mM); 1.13 ± 0.043 (concentration: 4mM); 1.02 ± 0.047 (concentration: 6mM); 1.06 ± 0.051 (concentration: 8mM); 1.08 ± 0.069 (concentration: 10mM).
In the case of SNRPA (UniProt P09012), the NP40-soluble protein abundance is, setting by setting: (concentration: 1mM) 1.01 ± 0.067; (concentration: 2mM) 0.989 ± 0.09; (concentration: 4mM) 0.973 ± 0.093; (concentration: 6mM) 0.984 ± 0.1; (concentration: 8mM) 0.992 ± 0.032; (concentration: 10mM) 0.97 ± 0.006.
In the case of SPN (UniProt P16150), the NP40-soluble protein abundance is, setting by setting: (concentration: 1mM) 0.828 ± 0.17; (concentration: 2mM) 0.803 ± 0.16; (concentration: 4mM) 0.812 ± 0.13; (concentration: 6mM) 0.835 ± 0.14; (concentration: 8mM) 0.765 ± 0.094; (concentration: 10mM) 0.71 ± 0.2.

The record behind these values is the supplement of paper PMC6411743.
